{"source": "paper PMC5540273", "about": "(PLoS ONE, 2017);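 note: KINOMEscan kinase panel screen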", "data": [{"test_system": "STK33", "conditions": "concentration: 1 μM, replicates: in singlicate; n = 1", "units": {"%Inh": "%"}, "values": [{"molecule": "CCn1c(-c2nonc2N)nc2c(C#CC(C)(C)O)nc(OC[C@H](N)c3ccccc3)cc21", "note": "[GSK943949]", "%Inh": 0}, {"molecule": "Cc1cccc(NC(=O)Nc2ccc(Oc3ncnc4ccn(C)c34)cc2)c1", "%Inh": 0}, {"molecule": "O=C(Nc1cccc(Oc2ccc3nc(NC(=O)C4CC4)cn3n2)c1)c1ccccc1C(F)(F)F", "%Inh": 0}, {"molecule": "O=C(Nc1ccccc1F)NC1CCN(c2ccnc(Nc3ccc(F)cc3)n2)CC1", "note": "[GSK1379800]", "%Inh": 0}, {"molecule": "NCCCC(NC(=O)c1cc(Br)c(-c2ccnc3[nH]ccc23)s1)c1ccccc1.O=C(O)C(F)(F)F.O=C(O)C(F)(F)F", "note": "(centres unmarked) [GSK1287544]", "%Inh": 91.5}, {"molecule": "COc1cccc(C(=O)Nc2cccc(Oc3ccc4nc(NC(=O)C5CC5)cn4n3)c2)c1", "%Inh": 10}, {"molecule": "COC(=O)Nc1nc2cc(Oc3ccc(NC(=O)Nc4cc(C(F)(F)F)ccc4F)cn3)ccc2[nH]1.Cl.Cl", "note": "[GW681170]", "%Inh": 55}, {"molecule": "Cc1ccc(C(=O)Nc2ccc(Nc3ccnc4cc(-c5nccs5)ccc34)cc2O)cc1.Cl", "note": "[GW494702]", "%Inh": 9}, {"molecule": "CCc1ccc(-c2ccc3c(c2)-c2c(cnn2C)S(=O)(=O)N3C)cc1", "%Inh": 0}, {"molecule": "CN(C)S(=O)(=O)c1cc(-c2ccc3nccc(-c4cccc(S(N)(=O)=O)c4)c3c2)cnc1N", "note": "[GSK1669921]", "%Inh": 3}, {"molecule": "COc1cccc(NC(=O)NC2CCN(c3ccnc(Nc4cc(OC)c(OC)c(OC)c4)n3)C2)c1", "note": "(centres unmarked) [GSK1379763]", "%Inh": 0}, {"molecule": "O=c1[nH]cc(-c2ccc(N3CCOCC3)cc2)c2sc(-c3cn[nH]c3)cc12", "note": "[GSK2276055]", "%Inh": 0}, {"molecule": "COc1cc(Nc2nccc(N3CCC(NC(=O)Nc4cccc(C(C)=O)c4)C3)n2)cc(OC)c1OC", "note": "(centres unmarked) [GSK1379753]", "%Inh": 0}, {"molecule": "CN1CCN(CCCNc2nccc(-c3c(-c4ccc(F)cc4)nn4cc(C(F)(F)F)ccc34)n2)CC1", "note": "[GW621581]", "%Inh": 0}, {"molecule": "c1ccc(-c2cnc3nccnn23)cc1", "note": "[AH20685]", "%Inh": 0}, {"molecule": "Cc1ccc(C(=O)N2CC[C@@H](O)C2)cc1-n1c(C)cc(OCc2ccc(F)cc2F)c(Br)c1=O", "%Inh": 2}, {"molecule": "C[C@@H](Oc1cc(-n2cnc3cc(-c4ccnc(NCCS(C)(=O)=O)c4)ccc32)sc1C(N)=O)c1ccccc1Cl", "note": "[GSK907232]", "%Inh": 0}, {"molecule": "Cl.c1ccc(-c2ccc3c(Nc4ccc5[nH]ncc5c4)ccnc3c2)nc1", "note": "[GW440137]", "%Inh": 0}, {"molecule": "Oc1cc(Nc2ccnc3cc(I)ccc23)ccc1F", "note": "[GW552771]", "%Inh": 0}, {"molecule": "Nc1n[nH]c2cnc(-c3ccccc3)cc12", "note": "[SB-642124]", "%Inh": 31}, {"molecule": "COc1cc(Nc2nccc(N3CCC(NC(=O)c4cc5ccccc5s4)C3)n2)cc(OC)c1OC", "note": "(centres unmarked) [GSK1379760]", "%Inh": 0}, {"molecule": "C[C@@H]1CC[C@@H](C(=O)Nc2ccccc2)CN1c1cc(-c2ccc3c(N)n[nH]c3c2)nc(N)n1", "note": "[GSK2286062]", "%Inh": 0}, {"molecule": "Nc1ncc(-c2cccnc2)c2scc(-c3ccc4c(c3)CCN4C(=O)Cc3ccccc3)c12", "note": "[GSK683281]", "%Inh": 20}, {"molecule": "Cc1ccc(F)c(C(=O)Nc2cccc(-c3nn4ccccc4c3-c3ccnc(Nc4cccc(F)c4)n3)c2)c1F", "note": "[GSK361061]", "%Inh": 4}, {"molecule": "O=C(Nc1cccc(-c2nn3ncccc3c2-c2ccnc(Nc3ccccc3)n2)c1)c1c(F)cccc1F", "note": "[GSK198271]", "%Inh": 0}, {"molecule": "CC(C)c1nc(-c2cccc(NS(=O)(=O)c3c(F)cccc3F)c2F)c(-c2ccnc(Nc3ccc(N4CCOCC4)nc3)n2)s1", "note": "[GSK2008607]", "%Inh": 83}, {"molecule": "COc1cc(Nc2ncc3c(C)nc(-c4cc5ccccc5[nH]4)n3n2)cc(OC)c1OC", "note": "[GW869516]", "%Inh": 10}, {"molecule": "COCCOCCOc1cc2ncc3c4ccc(C#N)cc4[nH]c3c2cc1OC", "%Inh": 24}, {"molecule": "O=C(O)C(F)(F)F.O=C(O)C(F)(F)F.O=c1[nH]ccc2nc(N[C@@H]3CCCNC3)nc(Nc3ccc(S(=O)(=O)N4CCOCC4)cc3)c12", "note": "[GSK2177277]", "%Inh": 98.6}, {"molecule": "Cc1cccc(Nc2nc(N[C@H]3CCNC3)ncc2C(N)=O)c1.Cl", "note": "[GSK2197149]", "%Inh": 40}, {"molecule": "COc1cc(Nc2nccc(-c3c(-c4cccc(NC(=O)c5c(F)cccc5F)c4)nn4ncccc34)n2)cc(OC)c1OC", "note": "[GSK327238]", "%Inh": 22}, {"molecule": "O=C(Nc1n[nH]c2cc(-c3ccoc3)ccc12)C1CC1", "note": "[SB-738481]", "%Inh": 0}]}]}
